Screens deposited in PubChem by several laboratories.
Shown are actives, neighbours in structure and some others; about 3% of the full set was active somewhere.
HMGR II inh: inhibitors of class II HMG-CoA reductase from Enterococcus faecalis; purified E. faecalis HMGR, NADPH absorbance 340 nm kinetic; inhibition, % at 10 µM; 0.41% of 190,000 active; AID 1066;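 active = inhibition above a set limit, the median over all tested compounds plus 3 SD, cut at about 9.5% in these data; inconclusive = no clear call, values can overlap the other calls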;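 note: enzyme runs in reverse so mevalonate oxidation gives rising NADPH absorbance; 0% = complete reaction with DMSO and 100% = background rate lacking mevalonate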
TNF death inh: inhibitors of TNF-alpha induced necroptosis in Jurkat FADD-/- cells; activation (protection from cell death), % at 10 µM; 0.068% of 220,000 active; Jurkat FADD-/- TNF necroptosis rescue, ATP luminescence, 24 h; 0 = TNF only, 100 = no-TNF cells;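 active = activation, meaning protection from cell death, of at least 50% relative to plate controls; inactive = activation below 50%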;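 note: necroptosis triggered by 40 ng/mL TNF-alpha added together with compound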
ROMK primary: human ROMK K+ channel modulation, primary screen | 2% of 130,000 active | Tet-inducible ROMK, thallium flux fluorescence; actives lie on both sides | P48048 | B-score at 10 µM;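 active = signal ratio slope over the read window, or its plate-corrected B-score, at least 3 SD from the plate mean, either direction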;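 note: B-score of the F/F0 ratio slope over 7 to 12 s after thallium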
Target sequence (P48048 whole entry, looked up): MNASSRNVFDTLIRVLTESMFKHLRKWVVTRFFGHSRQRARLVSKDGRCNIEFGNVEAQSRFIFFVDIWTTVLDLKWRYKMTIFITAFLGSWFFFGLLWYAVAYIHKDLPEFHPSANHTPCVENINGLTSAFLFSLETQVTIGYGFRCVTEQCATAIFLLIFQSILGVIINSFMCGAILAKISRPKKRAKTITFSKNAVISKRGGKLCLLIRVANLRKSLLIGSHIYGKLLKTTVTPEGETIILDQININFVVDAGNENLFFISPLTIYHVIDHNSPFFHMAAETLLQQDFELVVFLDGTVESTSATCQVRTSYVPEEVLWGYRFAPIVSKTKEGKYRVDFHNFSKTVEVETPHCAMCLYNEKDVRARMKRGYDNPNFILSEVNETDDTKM
14-3-3 Bad PPI: disrupts binding of bovine 14-3-3 zeta to phospho-Bad peptide | TR-FRET 14-3-3zeta/Dy647-pBad peptide displacement, 1 h | inhibition, % at 21.7 µM | 0.71% of 220,000 active | AID 781;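 active = inhibition above about 70%, limit read from the data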;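 note: 0% = full 14-3-3 plus peptide FRET controls and 100% = background without 14-3-3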
Target sequence (P63103 whole entry, looked up): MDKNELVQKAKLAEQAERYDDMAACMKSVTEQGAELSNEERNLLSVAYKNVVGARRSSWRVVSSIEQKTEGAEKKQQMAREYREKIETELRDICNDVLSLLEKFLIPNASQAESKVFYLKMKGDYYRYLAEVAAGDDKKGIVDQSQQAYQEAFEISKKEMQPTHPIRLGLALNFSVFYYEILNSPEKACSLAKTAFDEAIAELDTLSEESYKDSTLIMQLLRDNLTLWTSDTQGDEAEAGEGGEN
m-calpain inh: calpain II (pig) inhibition; purified calpain II, fluorogenic peptide substrate, 30 min; inhibition, % at 16 µM; 0.37% of 220,000 active; AID 1236;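 active = inhibition above about 50%, limit read from the data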
L929 necroptosis: blocks zVAD induced death of L929 cells. L929 zVAD necroptosis rescue, ATP luminescence, 24 h; with zVAD 60 µM. viability rescue, % at 10 µM. 0.38% of 220,000 active. AID 1377;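 active = activation, scaled between plate controls, above about 75%, limit read from the data; inactive = activation under that limit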;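 note: 0% = zVAD with DMSO and 100% = DMSO alone without zVAD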
ROMK retest: retested hit modulating human ROMK potassium channel. ROMK thallium flux, fluorescence ratio; active compounds read low. normalized thallium flux (F/F0 slope) at 10 µM. 54% of 3,000 active. shares compounds with ROMK primary;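 active = Flux at 10 µM at least 3 SD below or above vehicle control mean in one or both replicates; inconclusive = no clear call, values can overlap the other calls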
* = called active by the depositor; ? = inconclusive; . = no result shown.

SMILES	HMGR II inh	TNF death inh	ROMK primary	14-3-3 Bad PPI	m-calpain inh	L929 necroptosis	ROMK retest
COc1ccc(NS(=O)(=O)c2ccc(NS(C)(=O)=O)cc2)cc1	-8.5	0.0	-3.24*	-3.5	-30.0	0.6	0.0831
CC(=O)c1c(C)[nH]c(C(=O)CN2C(=O)NC(C)(CCC(C)C)C2=O)c1C (centres undefined)	5.4	-1.7	-0.344	-15.0	-0.5	3.3	.
CCCCOC(=O)Cn1cnc2ccc(Br)cc2c1=O	1.8	13.0	.	0.3	-7.7	0.1	.
S=C(NCc1ccco1)N/N=C/c1ccccc1Cl	-3.5	1.5	-0.0274	5.9	45.5	0.2	.
COc1ccc(NC(=O)c2ccc(-c3ccccc3Cl)o2)cc1	-2.0	1.0	1.12	2.6	11.3	4.0	.
COc1cc(C(C(=O)NC2CCCCC2)N(Cc2ccco2)C(=O)c2cnccn2)cc(OC)c1OC (centres undefined)	-5.0	0.7	-13.4*	-5.3	0.7	6.8	0.0824
Cc1cn(C(=O)c2ccccc2)c(=S)n1-c1ccc(Br)cc1	-0.1	-2.0	.	2.5	29.8	2.1	.
COc1cc(-c2nc3cnccn3c2Nc2ccc(C)cc2)ccc1O	-1.3	-10.8	-3.4*	0.7	-25.9	0.7	0.0655*
O=C(Cc1ccccc1)NCC(=O)OCC(=O)c1ccc(Cl)c([N+](=O)[O-])c1	-2.4	-1.5	.	1.3	-3.6	-0.6	.
O=C(Nc1ccc(Oc2cccc(C(F)(F)F)c2)nc1)c1cccs1	.	-5.3	.	8.7	27.6	5.9	0.064*
COc1ccccc1N1CCN(CCNC(=O)Nc2cccc(C)c2C)CC1	-6.5	6.5	-2.78*	-3.2	9.9	39.5	0.0593*
COc1ccccc1-c1cc(C(=O)N/N=C/c2sccc2C)c2ccccc2n1	-2.3	-11.6	-0.222	-1.2	-63.7	1.5	.
COc1ccccc1/C=N/NC(=O)CC(=O)Nc1ccc(Cl)c(Cl)c1	-6.7	-0.3	-3.8*	-0.7	-16.4	0.5	0.0869
O=C(CCc1ccccc1)Nc1ccc2ccccc2n1	4.8	0.4	0.458	-5.7	1.1	0.6	.
COc1ccccc1N(CC(=O)NCC1CCCO1)C(=O)CCC(=O)Nc1nccs1 (centres undefined)	-11.4	-0.9	-0.0143	-5.7	7.5	0.0	.
CCN1CC=C2C(C1)C(c1ccc(Cl)s1)C(C#N)=C(N)C2(C#N)C#N (centres undefined)	-4.6	-2.2	.	8.4	-38.6	-0.5	0.0394*
Cn1c(O)c(C2=c3ccccc3=NC2=O)[nH]c1=S	1.1	-0.4	.	4.8	22.1	1.8	.
Cc1ccc(CSCCNC(=O)c2ccc(Cl)c(S(=O)(=O)N3CCOCC3)c2)cc1	0.1	-5.1	-3.96*	-13.3	19.1	0.6	0.0741
COc1ccc(NC(=O)CN2CCN(c3ccc(F)cc3)CC2)cc1Cl	-2.4	-4.1	.	10.5	5.0	0.1	.
COC(=O)c1ccc(COc2ccc(/C=N/O)cc2OC)o1	-2.1	0.9	.	-20.3	-20.9	7.8	.
Cc1cc2c(N=NC(=O)C3CC3c3ccccc3)c(O)[nH]c2cc1Br (centres undefined)	-4.6	0.4	-0.0273	1.3	-23.8	1.1	.
O=c1c2cc(N3CCOCC3)ccc2[nH]c(=S)n1Cc1cccc(Cl)c1	-2.5	-0.1	.	-18.3	-151.5	-0.1	0.0862
COc1ccc(-c2nc3n(c2C)CCC3)cc1	.	-0.4	.	-8.3	-18.2	-0.7	.
CCOC(=O)c1sc(NC(=O)CSc2n[nH]c(-c3ccccc3)n2)c(C#N)c1C	1.0	0.3	.	17.9	-137.9	0.1	0.0586*
COCCCn1c(N)c(-c2nc3ccccc3n2C)c2nc3ccccc3nc21	-0.3	-3.0	-4.31*	6.4	-36.4	0.0	0.0447*
SMILES	HMGR II inh	TNF death inh	ROMK primary	14-3-3 Bad PPI	m-calpain inh	L929 necroptosis	ROMK retest
O=S(=O)(NCc1ccccc1)NCc1ccccc1	-3.1	0.4	.	-2.2	-23.7	7.3	0.0834
CC1(C)Cc2c(C#N)c(NC3CCCCC3)nc(-c3ccco3)c2CO1	-5.6	0.6	.	5.6	-36.5	0.4	.
Cc1nnc(Sc2cc(NCCCO)c([N+](=O)[O-])c3nonc23)s1	0.6	-17.8	0.227	-3.7	31.6	25.1	.
COc1ccc(-c2nc(-c3ccc(NC(=O)c4ccncc4)cc3)no2)cc1OC	-5.0	-7.8	.	3.1	-110.7	0.8	0.0786
CCn1c(=O)c(=O)[nH]c2cc(C(=O)NC3CCCc4ccccc43)ccc21 (centres undefined)	-1.5	-12.7	3.22*	4.1	-26.6	0.1	0.0832
COc1ccc(OC)c(NC(=O)CSc2ncnc3c2cnn3-c2ccccc2Cl)c1	-1.1	-9.4	-3.16*	-1.8	-14.9	-1.1	0.0601*
CC(C)Cc1nc(N2CCN(C(=O)c3ccccc3)CC2)c(C#N)c2c1CCC2	-1.1	-0.7	.	-0.4	-90.7	-0.2	.
Cc1cccc(NC(=S)N2CCC(N(C)CC3CCCO3)CC2)c1 (centres undefined)	-5.0	0.8	.	-2.5	9.8	-2.2	.
O=C(Nc1ccc(F)cc1)c1nn(-c2ccccc2)c(=O)cc1Cl	-2.6	-14.0	-3.3*	12.6	6.8	18.3	0.0657*
O=C(NCc1cccs1)C1CCN(c2ccc(S(=O)(=O)N3CCOCC3)cc2Cl)CC1	2.0	-10.4	2.9*	4.3	34.0	-0.5	0.0814
CCC1CSC(Nc2ccc(C(=O)/C=C/c3cccc(C)c3)cc2)=N1 (centres undefined)	-0.1	1.8	.	3.5	11.8	2.4	.
O=C1Nc2ccccc2OCc2c1cccc2[N+](=O)[O-]	-4.8	-1.1	3.49*	-2.6	7.0	0.4	0.104*
O=C(NCCc1ccccc1F)C1CCCN1S(=O)(=O)c1ccc2ccccc2c1 (centres undefined)	-2.7	0.4	-3.55*	-0.2	-3.5	1.3	0.0561*
C/C(=N\NC(=O)c1ccccc1F)c1ccc2c(c1)Nc1ccccc1S2	-4.6	4.9	.	-1.9	12.0	26.1	0.0704
COC(=O)C1=C(C(=O)OC)SC(=C2C(=S)C(C)(C)N(C(=O)CC(C)C)c3ccccc32)S1	-2.8	-2.6	1.28	3.7	-2.0	0.3	.
C(#Cc1ccccc1)C[N+]1(CC#Cc2cccc3ccccc23)CCCC1	-4.2	2.4	-4.51*	12.4	8.3	-0.3	0.0493*
COc1ccc(C)cc1NC(=O)COCC(=O)O	-1.8	1.2	.	-6.5	-42.2	0.7	.
CCC(NC(=O)NCc1ccc2c(c1)OCO2)(C(F)(F)F)C(F)(F)F	-1.6	0.9	1.51*	4.2	-11.9	0.3	0.0861
c1ccc2c(c1)CCN(c1ncnc3c1[nH]c1ccccc13)C2	0.2	.	-2.92*	-6.9	-42.3	.	0.0601*
CS(=O)(=O)c1cnc(-c2ccccc2)nc1-c1ccccc1Cl	-1.0	-1.3	-0.00588	-6.3	6.8	0.9	.
